Measured values published in the supplement of paper PMC6607015.
Where a name gives a salt, the structure may show the parent alone.

Tests used:
Conditions in all cases: compound concentration in added solution (µM; 5 µl added to 20 µl cells): 10; 18 h
A431 [1] = test: LBPA endosome anti-LBPA integrated intensity (sum per cell), Z-score; higher = more LBPA staining
How it was run: (§1)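 Z-scores normalised in AcuityXpress are given for per-cell integrated LBPA or filipin intensity, measured whole-cell or within LBPA endosomes by MetaXpress segmentation. Cells (HeLa MZ or A431, 3,500 per well in 20 µl) were seeded onto 5 µl of 10 µM compound solution in duplicate 384-well imaging plates and fixed in 4% PFA after 18 h.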

HeLa MZ [2] = test: as above
How it was run: as §1

A431 [3] = test: whole-cell filipin (free cholesterol) integrated intensity, Z-score; higher = more cholesterol staining
How it was run: as §1

HeLa MZ [4] = test: as above
How it was run: as §1

A431 [5] = test: filipin (cholesterol) integrated intensity within LBPA endosomes, Z-score; higher = more cholesterol in LBPA endosomes
How it was run: as §1

HeLa MZ [6] = test: as above
How it was run: as §1

| Compound | LBPA endosome anti-LBPA integrated intensity (z-score) (A431 [1]) | LBPA endosome anti-LBPA integrated intensity (z-score) (HeLa MZ [2]) | whole-cell filipin (z-score) (A431 [3]) | whole-cell filipin (z-score) (HeLa MZ [4]) | filipin (z-score) (A431 [5]) | filipin (z-score) (HeLa MZ [6]) |
| --- | --- | --- | --- | --- | --- | --- |
| Cc1cc2c(s1)Nc1ccccc1N=C2N1CCN(C)CC1 [Olanzapine] | 0.0572 | 1.62 | 0.197 | 0.311 | 0.151 | 0.615 |
| COc1ccc2c(c1)c(CC(=O)OCC(=O)O)c(C)n2C(=O)c1ccc(Cl)cc1 [Acemetacin] | -0.545 | -0.702 | -1.02 | -0.542 | -0.556 | -0.644 |
| Clc1ccccc1CN1CCc2sccc2C1 [Ticlopidine hydrochloride] | -0.571 | -1.16 | -0.834 | -0.662 | -0.515 | -0.675 |
| CCN(CCCc1ccccc1)CCCc1ccccc1 [Alverine citrate salt] | 2.06 | 1.56 | 1.13 | -0.0321 | 1.44 | 0.403 |
| NCCCCCC(=O)O [Aminocaproic acid] | -0.515 | -0.605 | -0.556 | -0.716 | -0.511 | -0.479 |
| OC[C@H]1O[C@@H](Oc2ccc(O)cc2)[C@H](O)[C@@H](O)[C@@H]1O [Arbutin] | -0.459 | 0.327 | -0.0729 | -0.0721 | -0.436 | -0.605 |
| O=C(O)CCc1nc(-c2ccccc2)c(-c2ccccc2)o1 [Oxaprozin] | -0.435 | -0.524 | -0.0363 | 0.42 | -0.35 | -0.246 |
| CCOc1ccc2c(c1)C(C)=CC(C)(C)N2 [Ethoxyquin] | -0.421 | 0.201 | -0.319 | -0.546 | -0.467 | -0.418 |
| Nc1ccn([C@@H]2CS[C@H](CO)O2)c(=O)n1 [Lamivudine] | -0.481 | -0.745 | -0.233 | -0.14 | -0.498 | -0.564 |
| CCn1cc(C(=O)O)c(=O)c2ccc(C)nc21 [Nalidixic acid sodium salt] | -0.59 | -0.884 | -0.346 | -0.298 | -0.467 | -0.567 |
| C[C@@]1(O)CCOC(=O)C1 [Mevalonic-D, L acid lactone] | -0.324 | -0.057 | -0.441 | 0.0668 | -0.408 | -0.457 |
| CCN(CC)C(=O)Nc1ccc(OCC(O)CNC(C)(C)C)c(C(C)=O)c1 (configuration not stated) [Celiprolol HCl] | 0.0633 | 0.456 | -0.229 | -0.152 | -0.388 | -0.405 |
| Clc1ccc(C(Cn2ccnc2)OCc2csc3c(Cl)cccc23)c(Cl)c1 (configuration not stated) [Sertaconazole nitrate] | -0.364 | 1.08 | 0.486 | 1.1 | -0.139 | 0.708 |
| CC[C@H](C)C(=O)O[C@H]1C[C@H](O)C=C2C=C[C@H](C)[C@H](CC[C@@H](O)C[C@@H](O)CC(=O)O)[C@H]21 [Pravastatin] | 1.48 | 0.0503 | -0.289 | -0.634 | 0.0167 | -0.441 |
| COc1ccc(C(=O)NCc2ccc(OCCN(C)C)cc2)cc1OC [Itopride] | -0.646 | -0.657 | -0.844 | -0.665 | -0.581 | -0.36 |
| N=C(N)N/N=C/c1c(Cl)cccc1Cl [Guanabenz acetate] | 2.17 | 0.543 | 1.23 | -0.116 | 1.62 | 0.458 |
| CC1CCc2cc(F)cc3c(=O)c(C(=O)O)cn1c23 (configuration not stated) [Flumequine] | -0.63 | -0.763 | -0.836 | -0.225 | -0.543 | -0.72 |
| CN1CCCN=C1/C=C/c1cccc(O)c1 [Oxantel pamoate] | -0.563 | -0.852 | -0.857 | -0.729 | -0.5 | -0.659 |
| CCC(=O)O[C@]1(C(=O)CCl)[C@@H](C)C[C@H]2[C@@H]3CCC4=CC(=O)C=C[C@]4(C)[C@@]3(F)[C@@H](O)C[C@@]21C [Clobetasol propionate] | -0.343 | -0.845 | 0.00699 | -0.332 | -0.266 | -0.465 |
| COC(=O)[C@H]1[C@H]2C[C@@H]3c4[nH]c5cc(OC)ccc5c4CCN3C[C@H]2C[C@@H](OC(=O)c2cc(OC)c(OC)c(OC)c2)[C@@H]1OC [Reserpine] | 3.11 | 2.24 | 2.19 | 1.75 | 2.34 | 1.96 |
| c1ccc2c(c1)CCCc1cc(NCCN3CCOCC3)nnc1-2 | -0.68 | -0.691 | -0.665 | -0.162 | -0.491 | -0.0973 |
| CN(C)CCCC1(c2ccc(F)cc2)OCc2cc(C#N)ccc21 (configuration not stated) [Citalopram Hydrobromide] | -0.329 | 1.58 | 0.204 | 0.212 | -0.352 | 0.534 |
